Assay outcomes as filed in PubChem BioAssay.
HP1b binding inh: inhibitors of HP1-beta chromodomain binding to methylated histone tails; P83916; Potency, µM (doses to about 114 µM), inactives show at the highest dose activity change, negative = inhibition, usual class: inhibitors; AID 540317; hit rate 0.56% among 390,000; AlphaScreen HP1-beta / biotin-H3K9me3 peptide binding; note: nearly all actives have a fitted effect of over 70% in size
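Compound inhibition of the preformed complex between 50 nM HP1-beta and 50 nM biotinylated H3K9me3 peptide was read by AlphaScreen. Buffer was PBS pH 7.4 with 0.01% Tween-20. Incubations ran 30 min at room temperature, with 10 ug/mL donor/acceptor beads.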
G9a block: inhibitors of human histone lysine methyltransferase G9a; Potency, µM (doses to about 102 µM), for inactives: at the highest dose activity, negative = inhibition, most hits filed as inhibitors; AID 504332; G9a H3K9 monomethylation, AlphaScreen, 2 h; Q96KQ7; hit rate 8.8% among 350,000; note: % is set by controls: 0 for no effect and ±100 for the full control effect; nearly all actives have a fitted effect of over 75% in size
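Step 1: enzyme (final 20 nM) with compound, 15 min RT. Step 2: substrate peptide 500 nM and SAM 20 uM, 2 h RT. Step 3: anti-H3K9me1 antibody and AlphaScreen beads, 10 min, then plate read.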
BAZ2B inh: BAZ2B (human) inhibition; Q9UIF8; AlphaScreen BAZ2B-H3K14Ac peptide displacement; Potency, µM (series often up to 114 µM), for inactives: at the top dose activity change, negative = inhibition, most hits filed as inhibitors; hit rate 4.4% among 360,000; AID 504333; note: % is set by controls: 0 for no effect and ±100 for the full control effect; nearly all actives have a fitted effect of over 60% in size
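Inhibition is scored as reduced AlphaScreen emission. The BAZ2B/b-H3(5-23)K14Ac complex (50 nM each) in PBS pH 7.4, 0.01% Tween-20 meets compound (up to 110 uM) for 30 min at RT before bead addition.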
Sfp PPTase inh: inhibitors of Bacillus subtilis Sfp phosphopantetheinyl transferase | Potency, µM, without a hit: largest response in the series, negative = inhibition, most hits filed as inhibitors | Biochemical Sfp PPTase activity, qHTS | hit rate 3.5% among 310,000 | Q9F4F7;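 note: the enzyme is Sfp with the accession as filed and its product quenches rhodamine fluorescence; 0% = enzyme reaction without inhibitor and -100% = no enzyme wells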
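Reaction rates are the 30-min fluorescence difference (ex 525, em 598 nm) in wells containing 15 nM Sfp, 5 uM rhodamine-CoA and 12.5 uM BHQ-2-YbbR at pH 7.6 with 10 mM MgCl2.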
JMJD2A Tudor inh: JMJD2A Tudor domain (human) inhibition. O75164. AlphaScreen JMJD2A-Tudor / H3K4me3 peptide binding. Potency, µM (top dose mostly 114 µM), inactives show at the highest dose activity change, negative = inhibition, most hits filed as inhibitors. hit rate 4.4% among 390,000. AID 504339; note: % is set by controls: 0 for no effect and ±100 for the full control effect; nearly all actives have a fitted effect of over 50% in size
* marks the source's active call; other numbers are inactive results; ? = inconclusive; nt = no result shown; [ ] = remark or other dose. Most compounds without a hit are left out; they make up all but 12% or so of the library. Calls come from the whole dose curve; as a rule, active = well fitted curve in the direction sought with a large enough effect; inconclusive = small, poorly fitted or top-dose-only effect, or another doubt; inactive = no such curve, though single readings can be large; an effect the other way counts as inactive or inconclusive. Potency is the fitted concentration of half-maximal effect.

SMILES | HP1b binding inh | G9a block | BAZ2B inh | Sfp PPTase inh | JMJD2A Tudor inh
O=C(O)CCCC(=O)Nc1ccc(OCc2nc3ccccc3s2)cc1 | ? | 3.2µM* | ? | 8.9µM* | ?
CC1(C)CC(=O)c2cc(-c3nc(-c4ccc(Cl)cc4)cs3)c(=O)n(-c3ccc(F)cc3)c2C1 | 15% | ? | 6% | nt | -10%
CN(c1ccc([N+](=O)[O-])cc1C(N)=O)C1CCCCC1 | 20% | -34% | 79µM* | 14% | -13%
CC(=O)c1ccccc1OCCCN1CCCCC1 | ? | 11µM* | 50µM* | ? | 3.2µM*
Cc1cc(O)cc2c1C(=O)/C(=C/c1ccco1)O2 | -31% | ? | ? | -10% | ?
Cn1cnnc1SCC(=O)Nc1ccc2ccccc2c1 | 21% | 7%[12.7 µM] | 0% | nt | -9%
COc1ccc(C(=O)Nc2ccccc2C(=O)Nc2ccncc2)cc1 | 24% | 45µM* | ? | 6% | -14%
CC(C)(C)N1C(=O)Cc2c1nc(N)c1c(N)nc(N3CCCCC3CO)c(C#N)c21 (configuration not stated) | ? | 7.9µM* | 40µM* | -12% | 50µM*
CCOc1cc([N+](=O)[O-])cc2c1C(=O)Nc1ccccc1O2 | 6% | 1% | -9% | 13% | -30%
CC(=O)c1ccc(NC(=O)CC(NCCC2=CCCCC2)C(=O)O)cc1 (configuration not stated) | -15% | ? | -6% | -2% | 13µM*
CCn1c(CS(=O)Cc2ccc(Cl)cc2Cl)nnc1SCc1c(Cl)cccc1Cl (configuration not stated) | 20% | 16µM* | 8% | -14% | -24%
O=C1NC(Cc2ccccc2)C(=O)N1Cc1cc([N+](=O)[O-])cc2c1OCOC2 (configuration not stated) | 27% | 3% | 79µM* | 11% | -7%
COc1ccc(S(=O)(=O)N2CCC(C(=O)NC3CC3)CC2)cc1Cl | 8% | 14%[12.7 µM] | -4% | 10% | -1%
O=C1CSC(=S)N1N=Cc1ccccc1O | ? | nt | nt | nt | 18µM*
Cc1ccc(C)c(NC(=O)CSc2ncnc3nc[nH]c23)c1 | 21% | ? | -1% | 9% | -23%
CCCNC(=O)N1CCN(c2ncccn2)CC1 | 30% | 15%[59 µM] | 7% | -2% | -8%
COc1cc(Cl)c(C)cc1NC(=S)NN | -28% | 6.3µM* | -18% | 35µM* | ?
CC(=O)/C=C/c1ccccc1O | 16% | -4% | -1% | 26% | -10%
O=C(CCc1ccccn1)N1CCCC(Nc2cccc(F)c2)C1 (configuration not stated) | 29% | 10% | -3% | 16% | 7.1µM*
C#CC(C)OC(=O)Nc1cccc(Cl)c1 (configuration not stated) | nt | nt | nt | 1% | nt
Cc1ccc(C)c(N2CCN(C(=O)c3cc(S(=O)(=O)N4CCC(C)CC4)cn3C)CC2)c1 | 5%[57 µM] | -3%[59 µM] | -31% | nt | -35%
Cn1c(SCC(=O)c2ccc3c(c2)Cc2ccccc2-3)nnc1-c1ccccc1 | 28% | 35µM* | ? | 79µM* | -12%[11.4 µM]
NCCC(O)(P(=O)(O)O)P(=O)(O)O | nt | 33%[59 µM] | nt | -3% | nt
COCc1cc(C)nc(N/N=C/c2ccc(-c3ccc(Cl)cc3[N+](=O)[O-])o2)c1C#N | -5% | 40µM* | ? | ? | -34%
CCCCCCC(=O)Nc1c(O)c2ccccc2[nH]c1=O | 40% | ? | ? | 50µM* | -3%
SMILES | HP1b binding inh | G9a block | BAZ2B inh | Sfp PPTase inh | JMJD2A Tudor inh
O=c1cc(-c2cccc(F)c2)[nH]c2cc(Cl)ccc12 | nt | -5% | nt | 7% | nt
COc1ccc(-n2c(SCC(=O)NCc3ccco3)nc3sc4c(c3c2=O)CCN(C)C4)cc1 | -2% | 79µM* | -29% | -2% | -24%
COc1ccc(N(Cc2cc(=O)[nH]c3ccccc23)C(C)=O)cc1 | 6%[57 µM] | ? | 4% | 2% | -24%
COc1ccc(C(=O)Nc2ccc(-c3n[nH]c(=S)o3)cc2)cc1OC | -25% | 1.6µM* | ? | 16µM* | ?
CCC(CC)NC(=O)c1cccc(Oc2ccccc2)c1 | 59% | -3% | 34% | -6% | 6%
O=C(c1cc2cc([N+](=O)[O-])ccc2oc1=O)n1cccn1 | 18% | 45µM* | -14% | 20% | -21%
Cc1cc2ccccc2nc1SCC(=O)NC1CCCC1 | -1% | 2% | 4% | 13% | 14µM*
